13 molecules from PubChem BioAssay (NCATS) can be followed below.

Each structure is given as a SMILES string. “And” between values parts separate entries of the source, which are not always exact repeats. Identical values can stand only once. Inconclusive results are not listed. Entries that show only a call come without a potency. The source made the active and inactive calls. Calls come from the whole dose curve; as a rule, active = well fitted curve in the direction sought with a large enough effect; inconclusive = small, poorly fitted or top-dose-only effect, or another doubt; inactive = no such curve, though single readings can be large; an effect the other way counts as inactive or inconclusive.

Experiment [1] concerns the target Cytochrome P450 3A4 (Homo sapiens) (UniProt P08684). The experiment can be described thus: qHTS Assay for Inhibitors and Substrates of Cytochrome P450 3A4 (AID 884). Note: nearly all actives have a fitted effect of over 50% in size. Note: potency is the fitted concentration of half-maximal effect. In outline: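 20 nM human CYP3A4 with 25 uM Luciferin-PPXE (at KM) in 200 mM KPO4, preincubated 10 min with compound; NADPH regeneration started a 60 min RT reaction. Luciferin detected by luminescence, normalized to 57 uM ketoconazole as full inhibition.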
In general terms: In qHTS, concentration-response curves come from the screen itself.

Experiment [2] shares this target. In words: qHTS Assay for Activators of Cytochrome P450 3A4 (AID 885). Note: nearly all actives have a fitted effect of over 65% in size. In outline: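 Quantitative HTS format: compounds preincubated with 20nM human CYP3A4 and Luciferin-PPXE substrate at KM, reaction started by NADPH regeneration, stopped after 60 min, luciferase luminescence read 20 min later.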
In experiment [3] the target is Cytochrome P450 2C9 (Homo sapiens) (UniProt P11712). The experiment can be described thus: qHTS Assay for Inhibitors and Substrates of Cytochrome P450 2C9 (AID 883). Note: nearly all actives have a fitted effect of over 60% in size. Note: potency is the fitted concentration of half-maximal effect. In outline: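 Human CYP2C9 (10nM) hydroxylated Luciferin-H (100uM, at its KM) to luciferin in 25mM KPO4. Compound was preincubated 10 min at 37C, then NADPH regeneration started a 60 min reaction at 37C. Luminescence was read after detection reagent, normalized to 57uM sulphaphenazole.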

Experiment [4] deals with Cytochrome P450 2D6 (Homo sapiens) (UniProt P10635). In words: qHTS Assay for Inhibitors and Substrates of Cytochrome P450 2D6 (AID 891). Note: nearly all actives have a fitted effect of over 60% in size. Note: potency is the fitted concentration of half-maximal effect. In outline: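 Human CYP2D6 (5 nM) with 30 uM Luciferin-ME EGE (at Km) in 100 mM KPO4, compound preincubated 10 min, then NADPH regeneration system for 60 min at room temperature. Luciferin read by luminescence; normalized to 1.43 uM quinidine.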

The target of experiment [5] is Cytochrome P450 2C19 (Homo sapiens) (UniProt P33261). The experiment can be described thus: qHTS Assay for Inhibitors and Substrates of Cytochrome P450 2C19 (AID 899). Note: nearly all actives have a fitted effect of over 60% in size. Note: potency is the fitted concentration of half-maximal effect. Put shortly: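 Human CYP2C19 (5nM) with Luciferin-H EGE at 10uM (its KM) in 50mM KPO4 was preincubated with compound for 10 min at 37C. NADPH regeneration started a 60 min 37C reaction. Luciferin was read by luminescence, normalized to 57uM ketoconazole.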

The target in experiment [6] is Guanine nucleotide-binding protein G(i) subunit alpha-1 (Homo sapiens) (UniProt P63096). The experiment can be described thus: qHTS Assay for Inhibitors of RGS12 GoLoco Motif Activity (Green Fluorophore) (AID 879).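 Note: negative values mean loss of peptide binding seen as reduced polarization.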 In outline:
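Fluorescence polarization assay: 50 nM Gαi1 with 10 nM FITC-labeled RGS12 GoLoco peptide in 10 mM Tris pH 7.5, 150 mM NaCl, 0.1 mM GDP, 0.05% NP40, 10 min at room temperature with compound.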

A short description of experiment [7]: qHTS Assay for Identification of Small Molecule Agonists for Thrombopoietin (TPO) Signaling Pathway (AID 917). In outline:
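Murine Ba/F3 cells stably expressing human TPO receptor and a Glycoprotein IIb promoter–luciferase reporter were IL-3-starved overnight, then treated with compounds plus TPO (26 pM final, its EC50) for 24 hrs at 37 C; luminescence was read.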

Experiment [8] is described as follows: Cellular Toxicity (caspase-3) NIH 3T3 (AID 666).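 Note: caspase signal read after 16 h compound exposure.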 In outline: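 Mouse NIH 3T3 fibroblasts (1000 cells/well) were treated with compound for 16 hr at 37°C in complete medium; caspase-3/7 activity was read by Caspase-Glo luminescence. Normalized to DMSO and 100 uM tamoxifen; AC50 from Hill fits.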
Experiment [9] can be described thus: Cellular Toxicity (caspase-3) Renal Proximal Tubule (AID 667).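 Note: cells exposed to compound for 16 hours at 37 °C before detection.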 In outline: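 Primary rat proximal tubule cells, 1000/well, 5 h plating at 37 °C, then compound 16 h at 37 °C. Caspase-Glo 3/7 reagent, 1 h RT, luminescence. Normalized to DMSO (basal) and 10 uM staurosporine (100%); Hill-fit AC50.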
Experiment [10] in a line: Cell Viability - LYMP2-001 (AID 921). Note: series mostly up to about 92 µM; nearly all actives have a fitted effect of over 70% in size. In outline: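 Human lymphoblastoid cells (Coriell), 2500 per well, were preincubated 5 hr at 37 C, then exposed to compounds in complete medium for 24 hr at 37 C. Cellular ATP was read by CellTiter-Glo luminescence; AC50 from Hill fits of concentration-response data.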

Chain of Guanine nucleotide-binding protein G(i) subunit alpha-1 (Homo sapiens) (P63096 whole entry, looked up): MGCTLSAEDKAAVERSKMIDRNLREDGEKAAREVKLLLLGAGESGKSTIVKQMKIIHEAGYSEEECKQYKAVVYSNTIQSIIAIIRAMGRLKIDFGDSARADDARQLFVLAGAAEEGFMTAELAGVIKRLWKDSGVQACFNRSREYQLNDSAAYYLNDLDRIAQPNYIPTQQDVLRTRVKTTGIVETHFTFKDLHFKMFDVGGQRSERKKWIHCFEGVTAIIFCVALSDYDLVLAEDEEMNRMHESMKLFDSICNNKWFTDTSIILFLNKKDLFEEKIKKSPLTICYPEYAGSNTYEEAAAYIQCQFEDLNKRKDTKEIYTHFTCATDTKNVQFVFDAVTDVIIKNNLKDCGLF
Chain of Cytochrome P450 2C9 (Homo sapiens) (P11712 whole entry, looked up): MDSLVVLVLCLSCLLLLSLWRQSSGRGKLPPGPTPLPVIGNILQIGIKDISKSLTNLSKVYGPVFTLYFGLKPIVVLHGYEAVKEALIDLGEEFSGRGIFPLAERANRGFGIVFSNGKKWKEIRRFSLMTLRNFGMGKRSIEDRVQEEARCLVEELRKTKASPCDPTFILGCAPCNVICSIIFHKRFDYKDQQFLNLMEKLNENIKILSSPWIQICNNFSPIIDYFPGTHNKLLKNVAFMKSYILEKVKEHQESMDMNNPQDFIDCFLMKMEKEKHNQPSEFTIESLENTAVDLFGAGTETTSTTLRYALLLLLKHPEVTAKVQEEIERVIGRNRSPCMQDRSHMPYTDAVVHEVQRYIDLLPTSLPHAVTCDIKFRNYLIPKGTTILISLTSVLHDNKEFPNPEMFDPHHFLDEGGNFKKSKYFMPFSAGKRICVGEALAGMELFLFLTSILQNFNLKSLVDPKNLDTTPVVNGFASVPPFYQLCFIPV
Chain of Cytochrome P450 2C19 (Homo sapiens) (P33261 whole entry, looked up): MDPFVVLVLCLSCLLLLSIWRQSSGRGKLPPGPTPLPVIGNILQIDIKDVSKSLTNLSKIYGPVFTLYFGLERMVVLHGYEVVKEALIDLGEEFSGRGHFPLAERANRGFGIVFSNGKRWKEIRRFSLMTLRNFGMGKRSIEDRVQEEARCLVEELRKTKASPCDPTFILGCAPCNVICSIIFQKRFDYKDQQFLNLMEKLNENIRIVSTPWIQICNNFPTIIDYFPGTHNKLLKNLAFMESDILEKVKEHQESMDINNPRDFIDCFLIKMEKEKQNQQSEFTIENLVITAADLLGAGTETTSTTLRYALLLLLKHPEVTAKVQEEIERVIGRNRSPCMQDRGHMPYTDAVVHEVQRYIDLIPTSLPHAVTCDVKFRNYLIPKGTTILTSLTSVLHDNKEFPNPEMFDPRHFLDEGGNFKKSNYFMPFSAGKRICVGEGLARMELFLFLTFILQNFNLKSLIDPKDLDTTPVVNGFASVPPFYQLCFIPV
Chain of Cytochrome P450 2D6 (Homo sapiens) (P10635 whole entry, looked up): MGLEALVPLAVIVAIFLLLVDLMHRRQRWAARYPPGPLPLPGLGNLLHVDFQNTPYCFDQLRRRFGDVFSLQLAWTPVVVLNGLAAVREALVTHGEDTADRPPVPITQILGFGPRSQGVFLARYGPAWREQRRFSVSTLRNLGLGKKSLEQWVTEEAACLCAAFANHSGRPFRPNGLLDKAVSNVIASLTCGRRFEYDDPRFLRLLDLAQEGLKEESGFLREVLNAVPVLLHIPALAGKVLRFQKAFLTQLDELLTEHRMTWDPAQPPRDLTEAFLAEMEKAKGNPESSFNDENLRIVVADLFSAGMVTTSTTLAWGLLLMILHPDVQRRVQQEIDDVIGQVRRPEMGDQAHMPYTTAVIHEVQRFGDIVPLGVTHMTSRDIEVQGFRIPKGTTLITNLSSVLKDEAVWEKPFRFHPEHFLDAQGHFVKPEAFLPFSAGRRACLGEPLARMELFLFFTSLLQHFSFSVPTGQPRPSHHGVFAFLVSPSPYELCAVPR
Chain of Cytochrome P450 3A4 (Homo sapiens) (P08684 whole entry, looked up): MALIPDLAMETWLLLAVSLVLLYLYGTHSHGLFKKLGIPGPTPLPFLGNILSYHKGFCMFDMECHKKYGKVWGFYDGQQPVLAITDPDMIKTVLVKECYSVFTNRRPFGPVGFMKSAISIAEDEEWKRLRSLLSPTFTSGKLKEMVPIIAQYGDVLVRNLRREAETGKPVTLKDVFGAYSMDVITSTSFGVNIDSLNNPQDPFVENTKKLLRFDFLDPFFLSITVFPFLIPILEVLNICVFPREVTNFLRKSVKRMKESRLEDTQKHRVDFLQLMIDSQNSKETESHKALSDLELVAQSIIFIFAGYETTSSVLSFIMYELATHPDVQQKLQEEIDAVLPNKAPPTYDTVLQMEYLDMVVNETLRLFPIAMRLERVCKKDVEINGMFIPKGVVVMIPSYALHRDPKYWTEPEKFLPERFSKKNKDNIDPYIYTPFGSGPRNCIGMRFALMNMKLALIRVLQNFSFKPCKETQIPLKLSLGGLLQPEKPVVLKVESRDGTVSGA

Consider `COc1ccc(C(C)=O)c(O)c1`, for which, in experiment [1], the Potency was 1.26 µM (active). Further, the molecule was classed as inactive in [2].

For the molecule `O=c1c(O)c(-c2ccc(O)c(O)c2)oc2cc(O)ccc12`, the figures for the Potency in experiment [3] and in experiment [1] were 20 µM (active) and 39.8 µM (active), respectively. In addition, the result in [2] was inactive. In addition, the Potency result in experiment [4] and in experiment [5] was “inactive” each time.

On to `CCOC(=O)C1=C(C)NC(=S)NC1c1cccc(O)c1` (stereo not given), for which, in [2], the outcome was inactive.

As for `C[C@@]12C(=O)OC(=O)[C@@]1(C)C1CCC2O1`, the Potency result in [1] was “inactive”.

For the molecule `O=C(O)C=Cc1ccc(Cn2ccnc2)cc1`, the result in experiment [2] was inactive. Besides, the Potency in experiment [4] was 0.0794 µM (active).

For `Oc1cc2c(cc1O)C1c3ccc(O)c(O)c3OCC1(O)C2` (stereo not given), the molecule was called inactive in experiment [2].

On to `COc1ccc2c(c1OC)C(=O)OC2[C@H]1c2c(cc3c(c2OC)OCO3)CCN1C` (stereo not given in full), for which the call in experiment [6], in experiment [2] and in experiment [7] was inactive. Moreover, the Potency in experiment [4] was 15.8 µM (active); in [5], 1.26 µM (active) and 316 nM (active) and 398 nM (active).

With `CN(C)CC[C@H](c1ccc(Cl)cc1)c1ccccn1`, the outcome in experiment [6] and in [7] was inactive. The Potency entry in experiment [3] was “inactive”.

As for `Cc1ccc(O)c(C(CCN(C(C)C)C(C)C)c2ccccc2)c1` (stereo not given), the Potency entry in experiment [1] was “inactive”.

Turning to `OCC(O)C(O)C(O)CO` (stereo not given), in experiment [1], the Potency result is “inactive”.

On to `COc1ccc([C@@H]2CNC(=O)C2)cc1OC1CCCC1`, for which the Potency result in experiment [3], in [4] and in experiment [5] was “inactive” each time. In addition, the result in experiment [2] was inactive.

`COC(=O)C1C2CC3c4[nH]c5cc(OC)ccc5c4CCN3CC2CC(OC(=O)c2cc(OC)c(OC)c(OC)c2)C1OC` (stereo not given): in experiment [2], the outcome was inactive.

As for `Cc1cc(O)c2c(c1)C(=O)c1cccc(O)c1C2=O`, the molecule was called inactive in experiment [8], in [9] and in experiment [10].
